Drawing on PubChem BioAssay (EPA / NIEHS), this text covers outcome and AC50 for five molecules.

Common to all, as to conditions: mRNA level, 48 h; actives raise or lower the signal
Read-out in assay [1]: Bcl-2 (BID) gene, BID (gene 637)
In words: LTEA_HepaRG_BID: Life Technologies and Expression Analysis (LTEA) Assay for Bcl-2 (BID) gene using HepaRG (AID 2283476). Summed up: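 HepaRG, 48 h exposure, 8-pt half-log series, top 100 uM, 0.5% DMSO vehicle, duplicates. Readout: BID mRNA by TaqMan qRT-PCR; housekeeping-normalized; bidirectional curve fit vs DMSO baseline.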

Read-out in the next assay: Caspase-3 (Homo sapiens) (UniProt P42574)
Description: LTEA_HepaRG_CASP3: Life Technologies and Expression Analysis (LTEA) Assay for cysteine-aspartic acid protease (CASP3) using HepaRG (AID 2283477). In a few lines:
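HepaRG, 48 h exposure, 8 conc. (top 100 uM, half-log steps, duplicate), 0.5% DMSO vehicle; qRT-PCR of CASP3 transcript, housekeeping-normalised (ACTB/GAPDH/POLR2A); bidirectional curve fit vs DMSO baseline.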

Read-out in assay [2]: Cytochrome P450 (CYP24A1), CYP24A1 (gene 1591)
Description: LTEA_HepaRG_CYP24A1: Life Technologies and Expression Analysis (LTEA) Assay for Cytochrome P450 (CYP24A1) using HepaRG (AID 2283478). In a few lines:
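qRT-PCR read-out: CYP24A1 transcript levels normalized to three housekeeping genes, bidirectional curve fits against 0.5% DMSO baseline. Human HepaRG cells treated 48 h with chemicals at eight concentrations from 100 uM in half-log steps.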

Read-out in assay [3]: Cytochrome P450 (CYP1A2), CYP1A2 (gene 1544)
In words: LTEA_HepaRG_CYP1A2: Life Technologies and Expression Analysis (LTEA) Assay for Cytochrome P450 (CYP1A2) using HepaRG (AID 2283479). Summed up: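 HepaRG, 48 h exposure, top 100 uM, half-log 8-pt, 0.5% DMSO vehicle, duplicates. Readout: TaqMan qRT-PCR of CYP1A2 mRNA, housekeeping-normalized (ACTB/GAPDH/POLR2A). Gain/loss fit relative to DMSO baseline.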

Read-out in assay [4]: cysteine-aspartic acid protease (CASP8), CASP8 (gene 841)
Description: LTEA_HepaRG_CASP8: Life Technologies and Expression Analysis (LTEA) Assay for cysteine-aspartic acid protease (CASP8) using HepaRG (AID 2283480). Summed up: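 qRT-PCR readout of CASP8 mRNA, normalized to three housekeeping genes, after 48 h chemical exposure of HepaRG cells; 8-point half-log series, top 100 uM, 0.5% DMSO vehicle. Bidirectional curve fitting against DMSO baseline.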

Read-out in assay [5]: Cytochrome P450 (CYP2B6), CYP2B6 (gene 1555)
Description: LTEA_HepaRG_CYP2B6: Life Technologies and Expression Analysis (LTEA) Assay for Cytochrome P450 (CYP2B6) using HepaRG (AID 2283481). Summed up:
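Read-out is CYP2B6 mRNA by TaqMan qRT-PCR, normalized to three housekeeping genes and fitted bidirectionally against 0.5% DMSO baseline. Human HepaRG cells received test chemicals for 48 h, top concentration 100 uM, half-log dilutions.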

Read-out in assay [6]: Cytochrome P450 2C19 (Homo sapiens) (UniProt P33261)
Description: LTEA_HepaRG_CYP2C19: Life Technologies and Expression Analysis (LTEA) Assay for CYP2C19 using HepaRG (AID 2283482). In a few lines:
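HepaRG, 48 h chemical exposure, 8-pt half-log series from 100 uM in 0.5% DMSO, duplicates. Readout: CYP2C19 mRNA by TaqMan qRT-PCR, housekeeping-normalized. Bidirectional fit vs DMSO baseline; phenobarbital 1mM as induction control.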

Read-out in the next assay: CYP2C8 (gene 1558)
Description: LTEA_HepaRG_CYP2C8: Life Technologies and Expression Analysis (LTEA) Assay for CYP2C8 using HepaRG (AID 2283483). Summed up:
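HepaRG (human liver line), 48 h chemical exposure, 8-pt half-log series from 100 uM, 0.5% DMSO vehicle. Readout: CYP2C8 transcript by qRT-PCR, housekeeping-normalized. Bidirectional fit vs DMSO baseline.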

Read-out in a further assay: CYP2C9 (gene 1559)
Description: LTEA_HepaRG_CYP2C9: Life Technologies and Expression Analysis (LTEA) Assay for CYP2C9 using HepaRG (AID 2283484). Summed up:
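HepaRG, 48 h dosing, 8-pt half-log series, top 100 uM, 0.5% DMSO vehicle. Read-out: CYP2C9 transcript by TaqMan qRT-PCR, housekeeping-normalized (ACTB/GAPDH/POLR2A). Gain or loss fitted vs DMSO baseline.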

Read-out in a further assay: CYP2E1 (gene 1571)
Description: LTEA_HepaRG_CYP2E1: Life Technologies and Expression Analysis (LTEA) Assay for CYP2E1 using HepaRG (AID 2283485). In a few lines:
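CYP2E1 transcript was measured by TaqMan qRT-PCR in human HepaRG cultures after 48 h chemical exposure (top 100 uM, half-log steps, 0.5% DMSO vehicle). Housekeeping-gene normalization; gain or loss fitted relative to DMSO baseline.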

Read-out in a further assay: CYP4A11 (gene 1579)
Description: LTEA_HepaRG_CYP4A11: Life Technologies and Expression Analysis (LTEA) Assay for CYP4A11 using HepaRG (AID 2283486). Summed up: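 CYP4A11 transcript levels were quantified by TaqMan qRT-PCR after HepaRG human liver cells were treated for 48 hours with test chemicals (top 100 uM, half-log dilutions, 0.5% DMSO). Gain or loss of signal was fitted relative to DMSO.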

Read-out in assay [7]: Cytochrome P450 3A4 (Homo sapiens) (UniProt P08684)
In words: LTEA_HepaRG_CYP3A4: Life Technologies and Expression Analysis (LTEA) Assay for CYP3A4 using HepaRG (AID 2283487). In a few lines:
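CYP3A4 transcript measured by TaqMan qRT-PCR and normalized to three housekeeping genes after 48 h chemical exposure of human HepaRG cells. Top concentration 100 uM, half-log steps, 0.5% DMSO vehicle; gain or loss fitted against DMSO baseline.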

Read-out in assay [8]: Pro-epidermal growth factor (Homo sapiens) (UniProt P01133)
In words: LTEA_HepaRG_EGF: Life Technologies and Expression Analysis (LTEA) Assay for Epidermal growth factor (EGF) using HepaRG (AID 2283489). In a few lines:
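qRT-PCR readout of EGF transcript after 48 h chemical exposure of HepaRG cells; eight concentrations from 100 uM down in half-log steps, duplicate wells, 0.5% DMSO vehicle. Bidirectional curve fitting against DMSO baseline.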

Read-out in assay [9]: Ezrin (EZR), EZR (gene 7430)
Description: LTEA_HepaRG_EZR: Life Technologies and Expression Analysis (LTEA) Assay for Ezrin (EZR) using HepaRG (AID 2283491). In a few lines: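 HepaRG, 48 h chemical exposure, 8-pt half-log series from 100 uM, 0.5% DMSO vehicle, duplicates. Read-out: EZR mRNA by TaqMan qRT-PCR (Fluidigm array), housekeeping-normalized; bidirectional curve fit vs DMSO baseline.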

Read-out in assay [10]: Cytochrome P450 3A7 (Homo sapiens) (UniProt P24462)
Description: LTEA_HepaRG_CYP3A7: Life Technologies and Expression Analysis (LTEA) Assay for CYP3A7 using HepaRG (AID 2283492). Summed up: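 CYP3A7 transcript levels were read by TaqMan qRT-PCR on Fluidigm arrays after 48 h chemical exposure of human HepaRG cells, with housekeeping-gene normalisation. Eight half-log concentrations up to 100 uM in 0.5% DMSO were tested in duplicate.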

Read-out in a further assay: CYP3A5 (gene 1577)
In words: LTEA_HepaRG_CYP3A5: Life Technologies and Expression Analysis (LTEA) Assay for CYP3A5 using HepaRG (AID 2283493). Summed up: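 qRT-PCR read-out: CYP3A5 transcript in HepaRG lysates, housekeeping-normalized (ACTB/GAPDH/POLR2A), fitted bidirectionally against 0.5% DMSO baseline. Exposure 48 h, eight half-log concentrations up to 100 uM, duplicates.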

Read-out in assay [11]: Fatty Acid-Binding Protein 1 (FABP1), FABP1 (gene 2168)
Description: LTEA_HepaRG_FABP1: Life Technologies and Expression Analysis (LTEA) Assay for Fatty Acid-Binding Protein 1 (FABP1) using HepaRG (AID 2283494). In a few lines:
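qRT-PCR readout of FABP1 transcript (normalized to three housekeeping genes) after 48 h chemical exposure of HepaRG cells; eight concentrations, half-log steps, max 100 uM, 0.5% DMSO vehicle; gain or loss fitted relative to DMSO baseline.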

Read-out in assay [12]: Cytochrome P450 4A22 (Homo sapiens) (UniProt Q5TCH4)
In words: LTEA_HepaRG_CYP4A22: Life Technologies and Expression Analysis (LTEA) Assay for Cytochrome P450 4A22 (CYP4A22) using HepaRG (AID 2283495). Summed up:
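HepaRG, 48 h post-plating -> serum-free induction medium; dosed 48 h, duplicate, 8 conc. (100 uM top, half-log), 0.5% DMSO. Readout: CYP4A22 mRNA by qRT-PCR, ACTB/GAPDH/POLR2A normalization; gain/loss fit relative to DMSO.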

Read-out in assay [13]: DNA damage-inducible transcript 3 (DDIT3), DDIT3 (gene 1649)
In words: LTEA_HepaRG_DDIT3: Life Technologies and Expression Analysis (LTEA) Assay for DNA damage-inducible transcript 3 (DDIT3) using HepaRG (AID 2283488). Summed up: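 qRT-PCR readout (Fluidigm TaqMan), housekeeping-normalized to ACTB, GAPDH, POLR2A. HepaRG cells, 48 h exposure, 8-point half-log series from 100 uM in 0.5% DMSO, duplicates. Gain or loss of signal fitted against DMSO baseline.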

Calls of active or inactive are those of the source. How the source made its calls: active means hit-call score of the fitted dose curve at least 0.9, where 1 is the maximum; inactive means score below 0.9.

Cytochrome P450 3A4 (Homo sapiens), sequence (P08684 whole entry, looked up): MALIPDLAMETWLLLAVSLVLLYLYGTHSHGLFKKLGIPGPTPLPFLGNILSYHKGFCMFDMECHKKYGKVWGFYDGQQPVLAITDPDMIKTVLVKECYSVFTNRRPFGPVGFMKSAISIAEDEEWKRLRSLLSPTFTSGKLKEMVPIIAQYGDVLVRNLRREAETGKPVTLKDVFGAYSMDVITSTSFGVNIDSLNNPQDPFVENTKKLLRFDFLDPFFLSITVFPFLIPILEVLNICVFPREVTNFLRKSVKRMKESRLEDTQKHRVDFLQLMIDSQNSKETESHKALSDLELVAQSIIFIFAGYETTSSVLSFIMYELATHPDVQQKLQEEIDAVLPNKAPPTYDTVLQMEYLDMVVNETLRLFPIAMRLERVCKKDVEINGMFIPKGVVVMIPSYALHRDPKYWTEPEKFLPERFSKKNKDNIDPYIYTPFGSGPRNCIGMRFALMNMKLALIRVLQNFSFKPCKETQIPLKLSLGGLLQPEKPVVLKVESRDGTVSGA
Caspase-3 (Homo sapiens), sequence (P42574 whole entry, looked up): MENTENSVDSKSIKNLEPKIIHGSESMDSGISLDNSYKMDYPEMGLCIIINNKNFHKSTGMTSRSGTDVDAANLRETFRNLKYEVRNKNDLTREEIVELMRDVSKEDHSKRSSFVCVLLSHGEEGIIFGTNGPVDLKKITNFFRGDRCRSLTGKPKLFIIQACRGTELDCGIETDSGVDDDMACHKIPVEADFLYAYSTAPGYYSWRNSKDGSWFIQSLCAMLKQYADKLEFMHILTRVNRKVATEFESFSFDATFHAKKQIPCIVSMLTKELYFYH
Cytochrome P450 2C19 (Homo sapiens), sequence (P33261 whole entry, looked up): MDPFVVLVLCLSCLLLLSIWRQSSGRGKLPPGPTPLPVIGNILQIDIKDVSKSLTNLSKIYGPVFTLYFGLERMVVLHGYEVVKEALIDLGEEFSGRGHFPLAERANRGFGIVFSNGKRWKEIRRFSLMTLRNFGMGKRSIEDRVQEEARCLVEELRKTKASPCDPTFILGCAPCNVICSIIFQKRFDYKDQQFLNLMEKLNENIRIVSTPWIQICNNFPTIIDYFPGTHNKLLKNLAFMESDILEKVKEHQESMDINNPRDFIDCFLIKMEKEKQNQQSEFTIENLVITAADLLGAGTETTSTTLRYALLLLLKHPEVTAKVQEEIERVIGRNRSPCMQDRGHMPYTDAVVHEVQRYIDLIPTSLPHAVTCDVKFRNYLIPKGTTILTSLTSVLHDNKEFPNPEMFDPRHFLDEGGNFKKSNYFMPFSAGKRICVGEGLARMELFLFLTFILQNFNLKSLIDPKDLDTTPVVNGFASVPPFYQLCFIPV
Cytochrome P450 3A7 (Homo sapiens), sequence (P24462 whole entry, looked up): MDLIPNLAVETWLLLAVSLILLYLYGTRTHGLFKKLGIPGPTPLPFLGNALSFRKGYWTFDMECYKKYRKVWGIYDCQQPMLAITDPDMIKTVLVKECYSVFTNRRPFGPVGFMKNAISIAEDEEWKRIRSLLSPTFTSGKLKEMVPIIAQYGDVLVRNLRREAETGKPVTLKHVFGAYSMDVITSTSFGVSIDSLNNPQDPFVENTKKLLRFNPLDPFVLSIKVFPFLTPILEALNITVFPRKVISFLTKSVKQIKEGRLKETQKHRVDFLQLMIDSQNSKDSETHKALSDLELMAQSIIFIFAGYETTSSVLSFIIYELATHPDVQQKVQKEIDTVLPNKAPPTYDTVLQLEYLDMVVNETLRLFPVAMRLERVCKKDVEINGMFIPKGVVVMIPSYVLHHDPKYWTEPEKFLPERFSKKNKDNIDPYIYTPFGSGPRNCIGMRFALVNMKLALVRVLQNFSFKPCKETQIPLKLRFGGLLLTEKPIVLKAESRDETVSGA

Take `COP(=O)(OC)O/C(C)=C/C(=O)N(C)C`: the molecule was classed as inactive (in [1]; with Caspase-3 (Homo sapiens); in [2]; in [3]; in assay [4]; in assay [5]). The result (in [6]; with CYP2C8 (gene 1558); in the assay with CYP2C9 (gene 1559); in the assay with CYP2E1 (gene 1571); with CYP4A11 (gene 1579); in [7]) was inactive. In addition, the molecule was called inactive (in assay [8]; in [9]; in assay [10]; with CYP3A5 (gene 1577); in assay [11]; in [12]).

Turning to `CC(C)NC(=O)N1CC(=O)N(c2cc(Cl)cc(Cl)c2)C1=O`, the result (in [1]; in the assay with Caspase-3 (Homo sapiens); in assay [2]; in assay [4]; in [6]; with CYP2C8 (gene 1558)) was inactive. The molecule was called inactive (with CYP2C9 (gene 1559); in assay [13]; in [9]; with CYP3A5 (gene 1577)). In addition, the AC50 (commonly the midpoint of the concentration-response curve, whichever way the signal moves) in assay [3] was 8.18 µM (active); in [5], 3.63 µM (active); with CYP2E1 (gene 1571) it was 13.2 µM (active); in assay [7] it was 2.97 µM (active); in [8] it was 12.8 µM (active); in assay [11], 13.2 µM (active). Besides, the half-maximal activity concentration (AC50) in assay [12] is 8.83 µM (active).

As for `CSC(=O)c1c(C(F)F)nc(C(F)(F)F)c(C(=O)SC)c1CC(C)C`, the molecule was classed as inactive (in [1]; with Caspase-3 (Homo sapiens); in assay [2]; in assay [3]; in assay [4]; in [8]). Moreover, the outcome (in [9]; with CYP3A5 (gene 1577)) was inactive. The AC50 in assay [5] was 11.8 µM (active); in assay [6], 12.2 µM (active); with CYP2C8 (gene 1558), 11.5 µM (active); with CYP2C9 (gene 1559), 87 µM (active); in the assay with CYP2E1 (gene 1571), 53.7 µM (active); in the assay with CYP4A11 (gene 1579), 87.3 µM (active). In addition, the half-maximal activity concentration (AC50) in assay [7] was 2.51 µM (active); in assay [11], 9.87 µM (active); in [12], 80.7 µM (active).

Take `N#Cc1c[nH]cc1-c1cccc2c1OC(F)(F)O2`: the molecule was classed as inactive (in assay [1]; with Caspase-3 (Homo sapiens); in assay [2]; in [4]; with CYP2C8 (gene 1558); in [8]). For the same molecule, the molecule was classed as inactive (in assay [9]; in [10]; with CYP3A5 (gene 1577)). Besides, the AC50 in assay [3] was 21.3 µM (active); in [5] it was 32 µM (active); in assay [6] it was 93.5 µM (active); in the assay with CYP2C9 (gene 1559) it was 50 µM (active); with CYP2E1 (gene 1571), 76 µM (active); with CYP4A11 (gene 1579) it was 85.2 µM (active). Also, the AC50 in [7] is 9.76 µM (active); in assay [11], 50 µM (active); in [12], 84.8 µM (active).

Regarding `CC1(C)C(C(=O)OC(C#N)c2cccc(Oc3ccccc3)c2)C1(C)C` (stereo not drawn), the molecule was called inactive (in assay [1]; with Caspase-3 (Homo sapiens); in assay [2]; in assay [4]; in the assay with CYP2C8 (gene 1558); with CYP2C9 (gene 1559)). The outcome (in assay [8]; in assay [9]; in [10]; with CYP3A5 (gene 1577); in assay [11]; in assay [12]) was inactive. The AC50 in assay [3] is 39.6 µM (active); in assay [5] it was 67.6 µM (active); in assay [6] it was 50 µM (active); with CYP2E1 (gene 1571), 9.92 µM (active); in the assay with CYP4A11 (gene 1579) it was 50 µM (active); in [7], 50 µM (active).
